# PubChem BioAssay (NCATS)
# Records with an inconclusive call do not appear. Unmarked numbers belong to inactive results. Active and inactive are the calls of the source. Calls come from the whole dose curve.
# Biological target: Estrogen receptor (Homo sapiens) (UniProt P03372)
# Assay: qHTS assay for small molecule agonists of estrogen receptor alpha signaling (AID 588514); note: nearly all actives have a fitted effect of over 70% in size
# Settings: ER-alpha-UAS-bla HEK293, beta-lactamase ratio, 18 h, percent of full estradiol response, vehicle zero; series mostly up to 76.8 µM; activation: at the top concentration
# Description: NIH Chemical Genomics Center [NCGC]
# U.S. Environmental Protection Agency [EPA]
# National Institutes of Environmental Health Sciences [NIEHS]
# National Toxicology Program [NTP]
# Estrogen receptor alpha (ER-alpha) is an important member of nuclear hormone receptors. ER-alpha plays important role in breast cancer as well as in other women's health issues. The majority of breast cancers is estrogen receptor (ER) positive and depends on estrogen for growth. There is also growing concern for some of environmental chemicals which may contribute the increasing the incidence of breast cancer. Therefore, it is important to understand the effect of environmental chemicals in ER-alpha signaling pathway.
# NCGC Assay Protocol Summary
# Using a beta-lactamase reporter-gene under control of the ER response element, a cell-based assay [ER-alpha-UAS-bla GripTiteTM cell-Based Assay from Invitrogen] was used to measure ER-alpha signaling pathway in agonist mode. ER-alpha-UAS-bla-GripTite HEK 293 cells were used with assay medium containing 2% charcoal/dextran treated FBS, 0.1 mM NEAA and 1 mM sodium pyruvate. Cells were cultured in this assay medium overnight in the flasks before the assay. The assay was performed in clear bottom black Greiner 1536-well plates. 17-beta-estradiol was used as a positive control in the screen. Library compounds were measured for their ability to either stimulate the reporter gene activity. Compounds were screened in a titration series in 1536-well format. […] Data was normalized relative to 17-beta-estradiol control (20 nM, 100%), and DMSO only wells (basal, 0%). Concentration-response titration points for each compound were fitted to the Hill equation yielding concentrations of half-maximal stimulation (EC50) and maximal response (efficacy) values.
# qHTS protocol for ER-alpha beta-lactamase assay in agonist mode
# [Step] [Parameter] [Value] [Description]
# 1. Reagent; 6 uL; 5000 cells/well
# 2. Incubation; 37 C for 4 hrs
# 4. Controls (17-beta-estradiol); 23 nL
# - Dose response, start 1uM, 1:3 dilutions with duplicates
# - Two columns with 20 and 0.5 nM (final) concentration.
# 5. Incubation; 37 C for 18 hrs
# 6. Detection reagent; 1 uL of CCF4-dye
# 7. Incubation; RT for 2 hrs
# 8. Detection; Fluorescence; Envision plate reader or Acumen plate reader
# Estrogen receptor (Homo sapiens), sequence (P03372 whole entry, looked up): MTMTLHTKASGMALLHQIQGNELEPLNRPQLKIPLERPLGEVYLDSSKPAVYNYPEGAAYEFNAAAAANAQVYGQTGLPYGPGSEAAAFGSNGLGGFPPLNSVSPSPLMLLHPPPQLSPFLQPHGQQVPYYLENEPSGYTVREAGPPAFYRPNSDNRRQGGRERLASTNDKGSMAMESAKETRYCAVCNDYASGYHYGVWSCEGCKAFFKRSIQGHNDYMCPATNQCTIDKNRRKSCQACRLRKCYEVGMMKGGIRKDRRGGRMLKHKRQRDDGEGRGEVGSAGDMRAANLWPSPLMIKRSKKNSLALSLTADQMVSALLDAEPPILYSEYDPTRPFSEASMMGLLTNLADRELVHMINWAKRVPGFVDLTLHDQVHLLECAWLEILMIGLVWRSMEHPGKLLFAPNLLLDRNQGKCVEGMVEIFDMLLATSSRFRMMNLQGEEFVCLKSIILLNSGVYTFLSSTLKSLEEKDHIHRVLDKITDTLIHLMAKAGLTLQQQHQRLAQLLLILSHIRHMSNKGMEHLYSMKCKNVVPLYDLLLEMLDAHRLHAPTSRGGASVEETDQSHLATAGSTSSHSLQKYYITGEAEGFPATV
SMILES,outcome,activation [%]
Nc1ccc(S(=O)(=O)c2ccc(N)cc2)cc1,inactive,–
CC(=O)Nc1ccc(C(=O)O)cc1,–,-0.0563
CCCCCCCCCCCCCCCCCCO,–,3.93
O=C(O)CCCCC1CCSS1 (configuration not stated),inactive,–
CCCC(O)C(CC)CO (configuration not stated),–,5.21
CC(=O)Nc1cccc(O)c1,–,-1.09
O=C(OOC(=O)c1ccccc1)c1ccccc1,–,2.34
CC(=O)Nc1ccccc1,–,-9.21
CC(=O)NS(=O)(=O)c1ccc(N)cc1,–,0.939
OC[C@@H](O)[C@@H](O)[C@H](O)[C@H](O)CO,–,6.57
Cc1cc(=O)[nH]c(=S)[nH]1,–,-3.24
CCN(CC)C(=O)c1cccc(C)c1,inactive,–
CCCCCCCC(=O)OCC(COC(=O)CCCCCCC)OC(=O)CCCCCCC,–,4.47
CC[N+](CC)(CC(=O)Nc1c(C)cccc1C)Cc1ccccc1,–,1.81
COC(=O)c1ccc(O)cc1,–,14.5
Cc1c(N(C)C)c(=O)n(-c2ccccc2)n1C,inactive,–
FC(F)(F)C(Cl)Br (configuration not stated),–,2.04
